This is a sample that favours compounds with a hit; in the whole collection about 1.3% have one here.
MazF activator = activators of E. coli MazEF toxin-antitoxin RNase; P0AE70; FAM/BHQ RNA-DNA oligo cleavage fluorescence, 5 h; activation, % at 20 µM; 0.32% of 350,000 active; in the data active = activation above about 50%
Target sequence (P0AE70 whole entry, looked up): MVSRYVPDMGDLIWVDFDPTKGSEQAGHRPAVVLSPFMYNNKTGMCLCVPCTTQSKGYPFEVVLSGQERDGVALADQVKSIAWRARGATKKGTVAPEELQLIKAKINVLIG
Mtb betalactam = beta-lactam sensitization of Mtb H37Rv | M. tuberculosis H37Rv growth with meropenem, percent inhibition | 0.27% of 330,000 active | AID 434955 | inhibition, % at 25 µM; call rule not given here;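 also: growth measured after seven days incubation then overnight dye step; 0% = bacteria only wells and 100% = bacteria with antibiotic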
ugtP null kill = kills S. aureus RN4220 lacking UgtP; S. aureus RN4220 ugtP deletion, OD600 growth, 16 h; growth inhibition, % (concentration not given with the values); 0.54% of 330,000 active; in the data active = growth inhibition above about 68%;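 also: plate controls were untreated wells for no effect and antibiotic for full effect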
CCHFV vOTU inh = blocks the CCHF virus ovarian tumor domain protease; CCHFV vOTU protease, Pep-AMC fluorescence; inhibition, % at 11.5 µM; 0.55% of 370,000 active; AID 651958; in the data active = inhibition above about 30%; also: 0% = vehicle wells with enzyme and 100% = no enzyme wells
3CLpro inhibitor = SARS-CoV 3CLpro protease inhibition. P0C6X7. recombinant SARS-CoV 3CLpro, quenched FRET peptide cleavage. inhibition, % at 6 µM. 0.14% of 290,000 active. AID 1706; in the data active = inhibition above about 12%
RN4220 kill = kills Staphylococcus aureus RN4220 | S. aureus RN4220 growth, OD600, 16 h | inhibition, % (concentration not given with the values) | 0.33% of 330,000 active; in the data active = inhibition above about 85%;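 also: plate controls were untreated cells for no effect and reference antibiotic for full effect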
Numbers without * were called inactive; ? = inconclusive; nt = no result shown; + = active, no number.

SMILES	MazF activator	Mtb betalactam	ugtP null kill	CCHFV vOTU inh	3CLpro inhibitor	RN4220 kill
CSc1nnc(N2C(=O)C(O)=C(C(=O)c3ccc(C)o3)C2c2ccc(C)cc2)s1 (configuration not stated)	254*	0	-3	13	2	-3
CC(Oc1ccc(Cl)cc1Cl)C(=O)NC(=S)N1CCc2ccccc21 (configuration not stated)	-10	88	98*	10	4	99*
CSc1ccc(/C=N/NC(=O)CN2CCN(Cc3ccccc3)CC2)cc1	2	4	nt	7	-5	nt
O=[N+]([O-])c1ccc(Cl)c(C=NN2CCN(Cc3ccccc3)CC2)c1	nt	nt	-3	nt	nt	3
CCOc1ccc(C=NOCC(=O)Nc2ccc3c(c2)OCO3)cc1	nt	nt	18	nt	nt	7
CCc1nnc(N/N=C/c2c(Cl)cccc2Cl)n1N	-4	-3	nt	77*	-1	nt
Cc1ccc(-c2csc3ncnc(N4CCN(S(=O)(=O)c5ccc(C#N)cc5)CC4)c23)cc1	-10	nt	nt	-2	nt	nt
O=C(CSc1nnc(-c2ccccc2)c(-c2ccccc2)n1)Nc1ccc(Br)cn1	1	1	88*	-5	4	1
COc1ccc(C2c3ccc(O)cc3Oc3ncn(CCN4CCOCC4)c(=N)c32)cc1 (configuration not stated)	-49	-7	-8	2	1	0
O=c1oc(/C=C/c2ccc([N+](=O)[O-])s2)nc2ccccc12	183*	99	13	nt	2	4
CCC(C)C1CN(C(C)CN2CCCC2CN2C(N)=NCC2Cc2ccccc2)C(=N)N1CCCC1CCCC1 (configuration not stated)	nt	nt	100*	nt	nt	100*
N=c1c2c(-c3ccccc3)c(-c3ccccc3)n(CCc3ccccc3)c2ncn1CCO	nt	nt	nt	7	nt	nt
CC(=O)OCC1=C(C(=O)O)N2C(=O)C(NC(=O)c3ccc(F)cc3)C2SC1 (configuration not stated)	4	-5	100*	4	7	100*
COc1nc(Nc2nc3ccccc3c(=O)[nH]2)nc2ccc(C)cc12	33	74	100*	1	7	100*
Cc1csc(C(C#N)C(=O)c2cc3ccccc3o2)n1 (configuration not stated)	2	29	79	14	2	84*
C=CCOc1ccc2c(c1)CCC1C2CCC2(C)C(O)C(O)CC12 (configuration not stated)	-8	nt	84*	11	nt	-8
CCOC(=O)C1=C(COC(=O)c2ccccc2OC(F)F)NC(=O)NC1C (configuration not stated)	8	2	5	-7	nt	7
COc1cccc(-c2c(C(=O)NN=C(C)c3ccco3)nnn2-c2nonc2N)c1	nt	nt	-3	nt	nt	2
CCOC(=O)C1C2COc3ccc(Cl)cc3C2N2C(=O)C(C)NC(=O)[C@@]12C (some centres not stated)	nt	nt	-12	nt	nt	0
O=C(NCc1ccccc1)C1=CC(c2coc3ccccc3c2=O)CC(OCCCCO)O1 (configuration not stated)	nt	nt	2	nt	nt	4
COC(=O)CC1(C(=O)OC)Nc2cc(Cl)c(Cl)cc2S(=O)(=O)N1O (configuration not stated)	123*	nt	nt	14	nt	nt
CS(=O)(=O)Oc1ccc(Br)c2cccnc12	5	-2	12	10	1	5
CC(C)C(NS(=O)(=O)c1cccc2nsnc12)C(=O)NC1CCCCC1 (configuration not stated)	8	-8	6	0	6	4
CCOc1ccc(C=NNc2ccc(S(=O)(=O)Nc3ccccc3C(=O)O)cc2[N+](=O)[O-])cc1	-33	4	91*	nt	nt	-6
COc1ccc(-c2nn(-c3ccccc3)cc2C(=O)NN=Cc2ccc([N+](=O)[O-])o2)cc1	nt	nt	100*	nt	nt	97*
SMILES	MazF activator	Mtb betalactam	ugtP null kill	CCHFV vOTU inh	3CLpro inhibitor	RN4220 kill
Cc1ccc(-c2cc(-c3ccccc3)nc(N)c2C#N)o1	83*	-2	3	-126	5	4
C=CCn1c(=O)c(C(=O)NCCc2ccccc2)c(O)c2ccccc21	-10	0	28	-1	2	8
O=C(Nc1nc(-c2ccc(Cl)s2)cs1)c1ccccc1	-11	63	94*	17	-3	6
O=C(Cc1ccccc1)NCC(=O)N/N=C/c1ccc([N+](=O)[O-])s1	10	98	nt	31*	-1	nt
COc1ccc(N(C(C)C(=O)NN=Cc2cccnc2)S(C)(=O)=O)cc1 (configuration not stated)	nt	nt	1	nt	nt	2
COc1ccc(C=NNC(=O)CN2CCSCC2)cc1C	nt	nt	-3	nt	nt	3
NC(N)=N/N=C/c1ccc(OCc2ccccc2)cc1	38	-3	nt	11	1	nt
CNCC(Cc1ccccc1)NCC(Cc1cccc2ccccc12)NCCc1ccc(C)cc1 (configuration not stated)	nt	nt	100*	nt	nt	101*
CC(C)CC(=O)NC(=S)Nc1ccc(S(=O)(=O)N2CCCC2)cc1	-12	-2	87*	2	2	4
CC1CN(C(C)CO)C(=O)c2cc(NC(=O)Cn3cnnn3)ccc2OC1CN(C)C(=O)Nc1ccc(C(F)(F)F)cc1 (configuration not stated)	nt	nt	-1	nt	nt	4
Cn1c(CC(=O)NC(C)(C)CO)c(Sc2ccccc2)c2ccccc21	-4	-2	11	-10	4	-1
CC1=C(C(N)=O)C(c2ccccc2)n2nc(-c3ccncc3)nc2N1 (configuration not stated)	7	-4	-2	-6	0	0
CSc1ccc(/C=N/NC(=O)CN2CCN(Cc3ccc(Cl)cc3)CC2)cc1	95*	-9	nt	-1	2	nt
Cc1c(C(=O)Oc2cc(N)n(S(C)(=O)=O)n2)cccc1[N+](=O)[O-]	74*	-5	7	15	1	1
O=C(Cn1cncn1)NN=Cc1cc([N+](=O)[O-])ccc1O	nt	nt	76	nt	nt	88*
CC1=C(C(=O)O)N2C(=O)C(NC(=O)c3nn(C)c(C)c3Cl)C2SC1 (configuration not stated)	-1	-4	23	9	-7	19
CCOC(=O)/C(C#N)=C/C=C1/C=CC=CN1C	-9	-21	2	15	2	4
Cc1cc(C(C)(C)CC(C)(C)C)ccc1OCCOCC[N+](C)(C)Cc1ccccc1	-18	100	100*	19	nt	101*
COC1=C(Nc2ccc(OC)cc2)C(=O)C(OC)=C(Nc2ccc(OC)cc2)C1=O	8	nt	3	-5	nt	4
CC(C)(C)OC(=O)N1CCC(NC(=O)c2[nH]cnc2C(=O)NC(Cc2ccccc2)C(=O)OCc2ccccc2)CC1 (configuration not stated)	nt	nt	-24	nt	nt	5
Cc1ccc(C=NNC(=O)Cn2nc(C)c([N+](=O)[O-])c2C)o1	nt	nt	-3	nt	nt	0
Cc1cccc(NC2=Nc3ccccc3N3C2=Nc2c(c(C)nn2-c2ccccc2)C3c2ccc(O)c(O)c2)c1 (configuration not stated)	-7	100	97*	23	-2	47
O=[N+]([O-])c1cc(C(F)(F)F)ccc1NCC1CCCO1 (configuration not stated)	92*	-3	11	-6	4	5
[N-]=[N+]=NC(CCN1CCC(NC(=O)OCc2ccccc2)CCC1=O)c1ccccc1 (configuration not stated)	nt	nt	-12	nt	nt	2
COc1cc2cccc(OC)c(=O)c2c(O)c1OC	0	2	9	11	2	4
CN(N=Cc1ccc2c(c1)OCO2)c1nc(N2CCOCC2)nc(N2CCOCC2)n1	nt	nt	14	nt	nt	11
CCN(CC)CCN1C(=O)/C(=C\c2ccc(Cl)c([N+](=O)[O-])c2)SC1=Nc1ccc(OC)cc1	18	-7	93*	13	-1	-6
COc1ccccc1NC(=O)c1ccc(C(=O)Nc2ccccc2OC)nc1	53*	-2	3	-2	-1	0
CCc1cccc(N=c2c([N+](=O)[O-])nn(-c3ccc(Cl)cc3)n2O)c1	24	100	92*	8	-3	95*
COCC(=O)Nc1cc(C)cn(Cc2cccc(C(F)(F)F)c2)c1=O	7	-5	-3	6	-6	0
